# Values joined by “and” are separate entries in the source; they are usually repeats but may differ in a detail not shown here. Equal values may be shown once. Hit rate of the full screen: of about 5,500 compounds, about 2,000 (36%) were called active. Inconclusive results (about 18%) are left out. This is one part of the list. Unmarked numbers belong to inactive results. Cut-off read from the data, not from the text of the source: active = normalized growth mostly below about 0.91 (no sharp cut-off); inconclusive = no clear call, values can overlap the other calls; inactive = mostly above about 0.92.
# Assay: chemical genetic growth profiling, strain panel (AID 1159580);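 note: tested at 20 µM; growth read once vehicle control cultures reached saturation at 30 °C; 1 = growth at the plate median or of vehicle wells; lower values mean less growth of the strain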
# Settings: growth OD
smiles,measurement,setting,value
CN(C)CCC=C1c2ccccc2C=Cc2ccccc21,normalized growth,"S. cerevisiae deletion strains, locus YKL009W, strain mrt4, stronger effect = lower value",0.959
same,normalized growth,"S. cerevisiae deletion strains, locus YKL068W, stronger effect = lower value",0.982
same,normalized growth,"S. cerevisiae deletion strains, locus YKL085W, strain MDH1 (second series), stronger effect = lower value",0.975
same,normalized growth,"S. cerevisiae deletion strains, locus YKL085W, strain MDH1, stronger effect = lower value",0.975
same,normalized growth,"S. cerevisiae deletion strains, locus YKL160W, strain elf1, stronger effect = lower value",0.958
same,normalized growth,"S. cerevisiae deletion strains, locus YKL190W, strain CNB1, stronger effect = lower value",0.977
same,normalized growth,"S. cerevisiae deletion strains, locus YKR001C, strain vps1, stronger effect = lower value",1.01
same,normalized growth,"S. cerevisiae deletion strains, locus YKR026C, strain gcn3, stronger effect = lower value",0.998
same,normalized growth,"S. cerevisiae deletion strains, locus YKR091W, strain srl3, stronger effect = lower value",0.971
same,normalized growth,"S. cerevisiae deletion strains, locus YLL001W, strain dnm1, stronger effect = lower value",1.01
same,normalized growth,"S. cerevisiae deletion strains, locus YLL026W, stronger effect = lower value",0.985
same,normalized growth,"S. cerevisiae deletion strains, locus YLL041C, strain sdh2, stronger effect = lower value",0.984
same,normalized growth,"S. cerevisiae deletion strains, locus YLR027C, strain aat2, stronger effect = lower value",0.98
same,normalized growth,"S. cerevisiae deletion strains, locus YLR039C, strain RIC1, stronger effect = lower value",1.35 [resistant] (active)
same,normalized growth,"S. cerevisiae deletion strains, locus YLR058C, strain SHM2, stronger effect = lower value",0.99
same,normalized growth,"S. cerevisiae deletion strains, locus YLR102C, strain apc9, stronger effect = lower value",0.985
same,normalized growth,"S. cerevisiae deletion strains, locus YLR113W, strain HOG1, stronger effect = lower value",1.04
same,normalized growth,"S. cerevisiae deletion strains, locus YLR221C, strain rsa3, stronger effect = lower value",1
same,normalized growth,"S. cerevisiae deletion strains, locus YLR258W, strain gsy2, stronger effect = lower value",0.989
same,normalized growth,"S. cerevisiae deletion strains, locus YLR262C, strain YPT6 (second series), stronger effect = lower value",1.02
same,normalized growth,"S. cerevisiae deletion strains, locus YLR262C, strain YPT6, stronger effect = lower value",1.53 [resistant] (active)
same,normalized growth,"S. cerevisiae deletion strains, locus YLR268W, strain sec22, stronger effect = lower value",0.99
same,normalized growth,"S. cerevisiae deletion strains, locus YLR320W, strain mms22, stronger effect = lower value",1.01
same,normalized growth,"S. cerevisiae deletion strains, locus YLR330W, strain CHS5, stronger effect = lower value",0.987
same,normalized growth,"S. cerevisiae deletion strains, locus YLR342W, strain FKS1 (second series), stronger effect = lower value",0.903
same,normalized growth,"S. cerevisiae deletion strains, locus YLR342W, strain FKS1, stronger effect = lower value",0.979
same,normalized growth,"S. cerevisiae deletion strains, locus YLR357W, strain rsc2, stronger effect = lower value",1.01
same,normalized growth,"S. cerevisiae deletion strains, locus YLR370C, strain arc18, stronger effect = lower value",0.988
same,normalized growth,"S. cerevisiae deletion strains, locus YLR371W, strain rom2, stronger effect = lower value",0.992
same,normalized growth,"S. cerevisiae deletion strains, locus YLR384C, strain iki3, stronger effect = lower value",0.991
same,normalized growth,"S. cerevisiae deletion strains, locus YLR418C, strain cdc73, stronger effect = lower value",0.811 (active)
same,normalized growth,"S. cerevisiae deletion strains, locus YML016C, strain PPZ1, stronger effect = lower value",0.996
same,normalized growth,"S. cerevisiae deletion strains, locus YML032C, strain rad52, stronger effect = lower value",1.01
same,normalized growth,"S. cerevisiae deletion strains, locus YML120C, strain ndi1, stronger effect = lower value",1
same,normalized growth,"S. cerevisiae deletion strains, locus YML124C, strain tub3, stronger effect = lower value",0.997
same,normalized growth,"S. cerevisiae deletion strains, locus YMR058W, strain fet3, stronger effect = lower value",0.968
same,normalized growth,"S. cerevisiae deletion strains, locus YMR078C, strain ctf18, stronger effect = lower value",0.984
same,normalized growth,"S. cerevisiae deletion strains, locus YMR125W, strain sto1, stronger effect = lower value",0.95
same,normalized growth,"S. cerevisiae deletion strains, locus YMR129W, stronger effect = lower value",0.99
same,normalized growth,"S. cerevisiae deletion strains, locus YMR205C, strain PFK2, stronger effect = lower value",1
same,normalized growth,"S. cerevisiae deletion strains, locus YMR223W, strain ubp8, stronger effect = lower value",0.951
same,normalized growth,"S. cerevisiae deletion strains, locus YMR231W, strain pep5, stronger effect = lower value",0.989
same,normalized growth,"S. cerevisiae deletion strains, locus YMR263W, strain SAP30, stronger effect = lower value",1
same,normalized growth,"S. cerevisiae deletion strains, locus YMR307W, strain GAS1, stronger effect = lower value",1.01 and 0.999
same,normalized growth,"S. cerevisiae deletion strains, locus YNL067W, strain RPL9B, stronger effect = lower value",0.994
same,normalized growth,"S. cerevisiae deletion strains, locus YNL071W, strain lat1, stronger effect = lower value",0.99
same,normalized growth,"S. cerevisiae deletion strains, locus YNL153C, strain GIM3, stronger effect = lower value",1.04 and 1
same,normalized growth,"S. cerevisiae deletion strains, locus YNL175C, strain NOP13, stronger effect = lower value",1.06
same,normalized growth,"S. cerevisiae deletion strains, locus YNL183C, strain NPR1, stronger effect = lower value",0.955
same,normalized growth,"S. cerevisiae deletion strains, locus YNL197C, strain WHI3, stronger effect = lower value",1.02
same,normalized growth,"S. cerevisiae deletion strains, locus YNL209W, strain ssb2, stronger effect = lower value",0.925 (active)
same,normalized growth,"S. cerevisiae deletion strains, locus YNL224C, strain SQS1, stronger effect = lower value",1.01
same,normalized growth,"S. cerevisiae deletion strains, locus YNL233W, strain BNI4, stronger effect = lower value",1.02
same,normalized growth,"S. cerevisiae deletion strains, locus YNL248C, strain rpa49, stronger effect = lower value",0.959
same,normalized growth,"S. cerevisiae deletion strains, locus YNL250W, strain rad50, stronger effect = lower value",0.985
same,normalized growth,"S. cerevisiae deletion strains, locus YNL271C, strain bni1, stronger effect = lower value",0.986
same,normalized growth,"S. cerevisiae deletion strains, locus YNL298W, strain CLA4, stronger effect = lower value",0.988
same,normalized growth,"S. cerevisiae deletion strains, locus YNL307C, strain MCK1, stronger effect = lower value",0.994
same,normalized growth,"S. cerevisiae deletion strains, locus YNL322C, strain KRE1 (second series), stronger effect = lower value",0.992
same,normalized growth,"S. cerevisiae deletion strains, locus YNL322C, strain KRE1, stronger effect = lower value",0.977
same,normalized growth,"S. cerevisiae deletion strains, locus YNR049C, strain mso1, stronger effect = lower value",0.978
same,normalized growth,"S. cerevisiae deletion strains, locus YNR052C, strain pop2, stronger effect = lower value",0.948
same,normalized growth,"S. cerevisiae deletion strains, locus YOL006C, strain TOP1, stronger effect = lower value",0.852
same,normalized growth,"S. cerevisiae deletion strains, locus YOL012C, strain htz1",0.956
same,normalized growth,"S. cerevisiae deletion strains, locus YOL147C, strain pex11, stronger effect = lower value",0.996
same,normalized growth,"S. cerevisiae deletion strains, locus YOR001W, strain rrp6, stronger effect = lower value",0.965
same,normalized growth,"S. cerevisiae deletion strains, locus YOR061W, strain CKA2, stronger effect = lower value",0.99
same,normalized growth,"S. cerevisiae deletion strains, locus YOR069W, strain VPS5, stronger effect = lower value",0.983
same,normalized growth,"S. cerevisiae deletion strains, locus YOR070C, strain gyp1, stronger effect = lower value",0.966
same,normalized growth,"S. cerevisiae deletion strains, locus YOR080W, strain dia2, stronger effect = lower value",0.98
same,normalized growth,"S. cerevisiae deletion strains, locus YOR083W, strain WHI5 (second series), stronger effect = lower value",1.08
same,normalized growth,"S. cerevisiae deletion strains, locus YOR083W, strain WHI5, stronger effect = lower value",0.945
same,normalized growth,"S. cerevisiae deletion strains, locus YOR106W, strain vam3, stronger effect = lower value",0.89
same,normalized growth,"S. cerevisiae deletion strains, locus YOR136W, strain idh2, stronger effect = lower value",1.03
same,normalized growth,"S. cerevisiae deletion strains, locus YOR144C, strain elg1, stronger effect = lower value",1
same,normalized growth,"S. cerevisiae deletion strains, locus YOR184W, strain ser1, stronger effect = lower value",1.04
same,normalized growth,"S. cerevisiae deletion strains, locus YOR231W, strain MKK1, stronger effect = lower value",1.02
same,normalized growth,"S. cerevisiae deletion strains, locus YOR265W, strain rbl2, stronger effect = lower value",0.983
same,normalized growth,"S. cerevisiae deletion strains, locus YOR270C, strain vph1, stronger effect = lower value",0.809
same,normalized growth,"S. cerevisiae deletion strains, locus YOR290C, strain snf2, stronger effect = lower value",0.958
same,normalized growth,"S. cerevisiae deletion strains, locus YOR316C, strain cot1, stronger effect = lower value",0.988
same,normalized growth,"S. cerevisiae deletion strains, locus YPL051W, strain arl3, stronger effect = lower value",0.964
same,normalized growth,"S. cerevisiae deletion strains, locus YPL078C, strain atp4, stronger effect = lower value",0.989
same,normalized growth,"S. cerevisiae deletion strains, locus YPL106C, strain sse1, stronger effect = lower value",0.927
same,normalized growth,"S. cerevisiae deletion strains, locus YPL240C, strain hsp82, stronger effect = lower value",0.985
same,normalized growth,"S. cerevisiae deletion strains, locus YPL241C, strain CIN2, stronger effect = lower value",0.978 and 1
same,normalized growth,"S. cerevisiae deletion strains, locus YPL256C, strain CLN2, stronger effect = lower value",1.01
same,normalized growth,"S. cerevisiae deletion strains, locus YPR119W, strain clb2, stronger effect = lower value",0.998
same,normalized growth,"S. cerevisiae deletion strains, locus YPR141C, strain kar3, stronger effect = lower value",0.987
same,normalized growth,"S. cerevisiae deletion strains, locus YPR163C, strain tif3, stronger effect = lower value",0.988
same,normalized growth,"S. cerevisiae deletion strains, locus YPR167C, strain met16, stronger effect = lower value",0.992
same,normalized growth,"S. cerevisiae deletion strains, strain wtn01, stronger effect = lower value",0.981
same,normalized growth,"S. cerevisiae strains, strain wild type, stronger effect = lower value",0.99

# From PubChem BioAssay AID1159580 (chemical genetic matrix, 2015)
